# Laboratory results from the supplement of paper PMC8728848.
# This is one part of a sample in which the strongest signals are shown more often than they occur.
# B1: HPAIIITrx (Helix pomatia), Q1KM18 (protein)
# chain: MLFVTIISLGLLAIVHGQCALKTIAFSAAIDREQTFDANQVVIYDIVITNHGNAYDNSTGLFTAPVDGMYSFQLNLLTIKEKEGWLELVHNGQLKVSVYAKQDSTYDSSSNSVIIKMKEGDRVNVRAHKKSGLFGRDDELYNTFSGHFLSGL
# Legend:
# Assay in all cases: glycan array binding signal (z-score within array); higher = stronger binding
# Conditions in all cases: glycan notation: IUPAC condensed, linker removed
# [1] = target: GalNAc(a1-3)GalNAc(b1-3)Gal(a1-4)Gal(b1-4)Glc
# Procedure, shortened: (§1)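 Glycan array data came from 3228 arrays in the Consortium for Functional Glycomics database, and only arrays with an available protein sequence were kept. Glycan names were put into IUPAC-condensed notation, and columns mapping to the same glycan were averaged. The binding signal is a within-array Z-score, averaged across arrays of one protein sequence run at different concentrations or buffers and across linkers. A negative Z-score can be read as non-binding.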
# [2] = target: GalNAc(a1-3)GalNAc(b1-3)Gal(a1-4)Gal(b1-4)GlcNAc
# Procedure, shortened: as §1
# [3] = target: GalNAc(b1-3)GalNAc
# Procedure, shortened: as §1
# [4] = target: Glc(b1-4)Glc
# Procedure, shortened: as §1
# [5] = target: GlcA(b1-6)Gal
# Procedure, shortened: as §1
# [6] = target: GlcNAc(a1-3)Gal(b1-4)GlcNAc
# Procedure, shortened: as §1
# [7] = target: GlcNAc(a1-4)Gal(b1-4)GlcNAc(b1-3)Gal(b1-4)GlcNAc
# Procedure, shortened: as §1
# [8] = target: GlcNAc(a1-4)Gal(b1-4)GlcNAc(b1-3)Gal(b1-4)GlcNAc(b1-3)Gal(b1-4)GlcNAc
# Procedure, shortened: as §1
# [9] = target: GlcNAc(a1-6)Gal(b1-4)GlcNAc
# Procedure, shortened: as §1
# [10] = target: GlcNAc(b1-3)Gal(b1-4)GlcNAc(b1-3)Gal(b1-4)GlcNAc(b1-2)Man(a1-3)[GlcNAc(b1-3)Gal(b1-4)GlcNAc(b1-3)Gal(b1-4)GlcNAc(b1-2)Man(a1-6)]Man(b1-4)GlcNAc(b1-4)[Fuc(a1-6)]GlcNAc
# Procedure, shortened: as §1
# [11] = target: Kdn(a2-3)Gal(b1-3)GalNAc
# Procedure, shortened: as §1
# [12] = target: Kdn(a2-3)Gal(b1-4)Glc
# Procedure, shortened: as §1
# [13] = target: Kdn(a2-6)Gal(b1-4)GlcNAc
# Procedure, shortened: as §1
# [14] = target: Man(a1-2)Man(a1-3)Man
# Procedure, shortened: as §1
# [15] = target: Neu5Ac(a2-3)Gal(b1-4)GlcNAc6S
# Procedure, shortened: as §1
# [16] = target: Neu5Ac(a2-3)Gal(b1-4)[Fuc(a1-3)]GlcNAc(b1-3)Gal(b1-4)[Fuc(a1-3)]GlcNAc(b1-3)Gal(b1-4)[Fuc(a1-3)]GlcNAc
# Procedure, shortened: as §1
# [17] = target: Neu5Ac(a2-6)Gal(b1-4)GlcNAc(b1-2)Man(a1-3)[Man(a1-6)]Man(b1-4)GlcNAc(b1-4)GlcNAc
# Procedure, shortened: as §1
# [18] = target: Neu5Ac(a2-6)Gal(b1-4)GlcNAc(b1-2)Man(a1-6)Man(b1-4)GlcNAc(b1-4)GlcNAc
# Procedure, shortened: as §1
# [19] = target: Neu5Ac(a2-6)Gal(b1-4)GlcNAc(b1-2)Man(a1-6)[GlcNAc(b1-2)Man(a1-3)]Man(b1-4)GlcNAc(b1-4)GlcNAc
# Procedure, shortened: as §1
# [20] = target: Neu5Ac(a2-6)Gal(b1-4)GlcNAc(b1-3)Gal(b1-4)GlcNAc(b1-6)[Gal(b1-3)]GalNAc
# Procedure, shortened: as §1
# [21] = target: Neu5Ac(a2-6)Gal(b1-4)GlcNAc(b1-3)Gal(b1-4)[Fuc(a1-3)]GlcNAc(b1-3)Gal(b1-4)[Fuc(a1-3)]GlcNAc
# Procedure, shortened: as §1
# [22] = target: Neu5Ac(a2-6)Gal(b1-4)GlcNAc(b1-3)[Neu5Ac(a2-6)Gal(b1-4)GlcNAc(b1-6)]GalNAc
# Procedure, shortened: as §1
# [23] = target: Neu5Ac(a2-6)Gal(b1-4)GlcNAc(b1-6)[Gal(b1-3)]GalNAc
# Procedure, shortened: as §1
# [24] = target: Neu5Ac(a2-6)GalNAc(b1-4)GlcNAc6S
# Procedure, shortened: as §1
# [25] = target: Neu5Ac(a2-8)Neu5Ac(a2-3)Gal(b1-3)GalNAc(b1-4)[Neu5Ac(a2-8)Neu5Ac(a2-3)]Gal(b1-4)Glc
# Procedure, shortened: as §1
# [26] = target: Neu5Gc(a2-3)Gal(b1-4)Glc
# Procedure, shortened: as §1
binder,measurement,setting,value
B1,glycan array binding signal (z-score),[1],5.39
same,glycan array binding signal (z-score),[2],4.56
same,glycan array binding signal (z-score),[3],-0.254
same,glycan array binding signal (z-score),[4],-0.122
same,glycan array binding signal (z-score),[5],-0.196
same,glycan array binding signal (z-score),[6],0.416
same,glycan array binding signal (z-score),[7],1.69
same,glycan array binding signal (z-score),[8],2.06
same,glycan array binding signal (z-score),[9],-0.341
same,glycan array binding signal (z-score),[10],-0.228
same,glycan array binding signal (z-score),[11],-0.152
same,glycan array binding signal (z-score),[12],0.214
same,glycan array binding signal (z-score),[13],-0.263
same,glycan array binding signal (z-score),[14],-0.321
same,glycan array binding signal (z-score),[15],-0.337
same,glycan array binding signal (z-score),[16],0.089
same,glycan array binding signal (z-score),[17],-0.533
same,glycan array binding signal (z-score),[18],-0.31
same,glycan array binding signal (z-score),[19],-0.492
same,glycan array binding signal (z-score),[20],-0.292
same,glycan array binding signal (z-score),[21],-0.392
same,glycan array binding signal (z-score),[22],-0.408
same,glycan array binding signal (z-score),[23],-0.3
same,glycan array binding signal (z-score),[24],-0.278
same,glycan array binding signal (z-score),[25],-0.38
same,glycan array binding signal (z-score),[26],-0.237
